Assay [1] addresses Mast/stem cell growth factor receptor Kit (Homo sapiens) (UniProt P10721). The settings on record: at 1 µM.
The subject of assay [2] is Mast/stem cell growth factor receptor Kit (Homo sapiens), P10721 [D816V]. The settings on record: at 0.1 µM.
The test system is the same in assay [3]. To be noted: at 1 µM.
Assay [4] concerns Mast/stem cell growth factor receptor Kit (Homo sapiens), P10721 [T670I]. The settings on record: at 0.1 µM.
Assay [5] has the same test system. To be noted: at 1 µM.
In assay [6] the test system is Mast/stem cell growth factor receptor Kit (Homo sapiens), P10721 [V560G]. The settings on record: at 0.1 µM.
Assay [7] shares this test system. To be noted: at 1 µM.
In assay [8] the target is Tyrosine-protein kinase Lck (Homo sapiens) (UniProt P06239). To be noted: at 0.1 µM.
Assay [9] has the same target. The settings on record: at 1 µM.
Assay [10] concerns the target Leukocyte tyrosine kinase receptor (Homo sapiens) (UniProt P29376). The settings on record: at 0.1 µM.
For assay [11] the target is unchanged. The settings on record: at 1 µM.
The target of assay [12] is Tyrosine-protein kinase Lyn (Homo sapiens) (UniProt P07948). The settings on record: at 0.1 µM.
The target is the same in assay [13]. The settings on record: at 1 µM.
Assay [14] shares this target. To be noted: at 0.1 µM. This is another data set of the same source.
Assay [15] has the same target. The settings on record: at 1 µM. The source holds these as a separate data set.
Assay [16] deals with T1, Tyrosine-protein kinase Mer (Homo sapiens) (UniProt Q12866).
T1 sequence (whole entry): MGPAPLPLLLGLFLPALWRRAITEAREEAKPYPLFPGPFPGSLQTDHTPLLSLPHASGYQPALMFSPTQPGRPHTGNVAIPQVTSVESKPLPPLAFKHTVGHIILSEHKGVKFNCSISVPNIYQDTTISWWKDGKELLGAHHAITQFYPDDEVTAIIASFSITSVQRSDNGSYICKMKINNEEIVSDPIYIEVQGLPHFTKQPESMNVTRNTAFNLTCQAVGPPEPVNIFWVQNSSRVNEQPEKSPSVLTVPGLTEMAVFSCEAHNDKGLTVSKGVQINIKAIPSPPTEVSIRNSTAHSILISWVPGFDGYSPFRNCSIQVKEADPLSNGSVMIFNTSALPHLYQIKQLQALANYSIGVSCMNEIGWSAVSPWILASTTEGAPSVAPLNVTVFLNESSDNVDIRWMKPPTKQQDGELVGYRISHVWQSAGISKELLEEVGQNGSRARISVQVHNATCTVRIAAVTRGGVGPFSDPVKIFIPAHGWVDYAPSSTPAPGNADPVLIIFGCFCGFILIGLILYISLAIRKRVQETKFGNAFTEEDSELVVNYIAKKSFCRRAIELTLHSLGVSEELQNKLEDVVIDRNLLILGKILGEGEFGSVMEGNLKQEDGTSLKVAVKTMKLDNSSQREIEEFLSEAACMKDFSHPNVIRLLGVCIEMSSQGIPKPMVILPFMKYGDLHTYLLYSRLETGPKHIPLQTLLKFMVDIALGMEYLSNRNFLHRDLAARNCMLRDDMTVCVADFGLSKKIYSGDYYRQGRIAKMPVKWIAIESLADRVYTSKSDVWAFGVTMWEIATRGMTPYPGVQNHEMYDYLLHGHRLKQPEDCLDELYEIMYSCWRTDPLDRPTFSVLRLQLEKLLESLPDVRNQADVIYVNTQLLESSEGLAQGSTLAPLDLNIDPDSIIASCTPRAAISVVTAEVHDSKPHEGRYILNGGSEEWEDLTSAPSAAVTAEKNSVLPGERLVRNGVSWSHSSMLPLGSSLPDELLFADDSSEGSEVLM
To be noted: at 0.1 µM.

The target in assay [17] is T1, Tyrosine-protein kinase Mer (Homo sapiens). The settings on record: at 1 µM.
In assay [18] the target is Hepatocyte growth factor receptor (Homo sapiens) (UniProt P08581). The settings on record: at 0.1 µM.
Assay [19] has the same target. To be noted: at 1 µM.
Assay [20] deals with T2, Muscle, skeletal receptor tyrosine-protein kinase (Homo sapiens) (UniProt O15146).
T2 sequence (whole entry): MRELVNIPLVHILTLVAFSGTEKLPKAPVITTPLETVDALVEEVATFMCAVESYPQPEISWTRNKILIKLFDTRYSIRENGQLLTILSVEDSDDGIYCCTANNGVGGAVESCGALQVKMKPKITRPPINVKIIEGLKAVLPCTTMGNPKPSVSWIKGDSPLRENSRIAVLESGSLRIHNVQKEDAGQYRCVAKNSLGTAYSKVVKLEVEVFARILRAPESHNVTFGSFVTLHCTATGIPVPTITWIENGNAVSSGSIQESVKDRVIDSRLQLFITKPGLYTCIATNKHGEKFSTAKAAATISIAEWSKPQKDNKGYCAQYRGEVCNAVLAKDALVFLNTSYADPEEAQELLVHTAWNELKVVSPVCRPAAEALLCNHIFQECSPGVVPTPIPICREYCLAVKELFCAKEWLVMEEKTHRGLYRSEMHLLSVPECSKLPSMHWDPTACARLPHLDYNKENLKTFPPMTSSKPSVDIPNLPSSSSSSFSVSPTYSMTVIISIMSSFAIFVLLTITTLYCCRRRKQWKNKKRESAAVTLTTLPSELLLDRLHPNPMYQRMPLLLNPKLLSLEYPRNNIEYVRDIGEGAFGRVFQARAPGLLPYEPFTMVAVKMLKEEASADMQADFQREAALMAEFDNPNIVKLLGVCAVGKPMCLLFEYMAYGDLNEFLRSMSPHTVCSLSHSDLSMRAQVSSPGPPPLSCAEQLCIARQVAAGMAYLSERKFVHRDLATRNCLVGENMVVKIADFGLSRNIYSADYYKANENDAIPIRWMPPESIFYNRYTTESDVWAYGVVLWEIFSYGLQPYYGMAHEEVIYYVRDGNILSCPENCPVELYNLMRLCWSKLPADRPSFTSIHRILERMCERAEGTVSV
To be noted: at 0.1 µM.

Structures are written as SMILES.

The inhibition is the drop in the measured response relative to a control, in per cent.

Hepatocyte growth factor receptor (Homo sapiens), sequence (P08581 whole entry): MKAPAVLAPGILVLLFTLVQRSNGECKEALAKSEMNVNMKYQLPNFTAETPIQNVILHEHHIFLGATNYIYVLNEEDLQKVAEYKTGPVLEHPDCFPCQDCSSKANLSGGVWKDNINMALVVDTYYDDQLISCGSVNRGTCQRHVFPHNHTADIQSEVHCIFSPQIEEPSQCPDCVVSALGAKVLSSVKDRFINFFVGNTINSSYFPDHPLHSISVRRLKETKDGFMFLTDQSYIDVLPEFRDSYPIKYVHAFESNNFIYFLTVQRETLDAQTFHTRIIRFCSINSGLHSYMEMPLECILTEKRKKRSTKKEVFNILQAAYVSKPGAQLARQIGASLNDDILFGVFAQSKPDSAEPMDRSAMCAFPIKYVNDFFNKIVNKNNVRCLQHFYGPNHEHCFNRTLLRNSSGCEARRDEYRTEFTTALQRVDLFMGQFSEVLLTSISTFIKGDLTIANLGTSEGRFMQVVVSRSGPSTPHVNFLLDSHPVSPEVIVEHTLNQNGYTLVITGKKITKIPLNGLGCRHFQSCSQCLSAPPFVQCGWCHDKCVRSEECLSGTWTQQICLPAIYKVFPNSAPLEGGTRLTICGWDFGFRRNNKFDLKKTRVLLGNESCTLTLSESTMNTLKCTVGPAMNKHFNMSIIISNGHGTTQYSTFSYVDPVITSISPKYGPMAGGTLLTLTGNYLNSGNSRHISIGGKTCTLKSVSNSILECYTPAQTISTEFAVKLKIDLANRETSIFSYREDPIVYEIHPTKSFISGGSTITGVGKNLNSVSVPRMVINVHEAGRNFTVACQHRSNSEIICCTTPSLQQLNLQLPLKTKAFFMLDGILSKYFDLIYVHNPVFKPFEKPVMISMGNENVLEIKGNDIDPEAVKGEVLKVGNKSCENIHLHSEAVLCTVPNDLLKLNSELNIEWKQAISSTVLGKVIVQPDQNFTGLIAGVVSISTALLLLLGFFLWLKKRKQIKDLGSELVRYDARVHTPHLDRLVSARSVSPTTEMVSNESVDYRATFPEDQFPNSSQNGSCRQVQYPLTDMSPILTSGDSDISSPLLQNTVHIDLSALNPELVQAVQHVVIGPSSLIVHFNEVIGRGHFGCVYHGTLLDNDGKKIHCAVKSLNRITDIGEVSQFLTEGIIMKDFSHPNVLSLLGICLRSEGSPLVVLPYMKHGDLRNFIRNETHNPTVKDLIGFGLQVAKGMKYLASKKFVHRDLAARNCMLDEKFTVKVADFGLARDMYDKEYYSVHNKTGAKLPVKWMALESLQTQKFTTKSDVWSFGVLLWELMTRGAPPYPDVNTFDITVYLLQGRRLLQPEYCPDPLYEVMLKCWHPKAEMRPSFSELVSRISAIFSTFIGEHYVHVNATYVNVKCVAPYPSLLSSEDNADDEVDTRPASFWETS
Tyrosine-protein kinase Lyn (Homo sapiens), sequence (P07948 2-512 limits assumed): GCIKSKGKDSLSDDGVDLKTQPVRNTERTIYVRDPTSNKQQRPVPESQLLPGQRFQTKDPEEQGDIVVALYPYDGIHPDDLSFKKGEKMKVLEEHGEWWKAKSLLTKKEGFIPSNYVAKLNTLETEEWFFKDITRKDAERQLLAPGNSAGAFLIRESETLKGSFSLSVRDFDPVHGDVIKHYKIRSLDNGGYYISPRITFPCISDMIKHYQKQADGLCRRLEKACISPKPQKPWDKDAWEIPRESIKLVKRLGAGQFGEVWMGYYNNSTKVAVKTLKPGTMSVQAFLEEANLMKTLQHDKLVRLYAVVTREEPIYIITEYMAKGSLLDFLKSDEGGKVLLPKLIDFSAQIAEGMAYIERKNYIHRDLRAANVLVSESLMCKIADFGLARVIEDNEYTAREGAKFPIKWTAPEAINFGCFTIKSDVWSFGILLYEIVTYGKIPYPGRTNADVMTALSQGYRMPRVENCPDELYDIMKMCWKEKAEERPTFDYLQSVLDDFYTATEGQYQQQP
Mast/stem cell growth factor receptor Kit (Homo sapiens), P10721 [T670I], sequence (P10721 whole entry T670I): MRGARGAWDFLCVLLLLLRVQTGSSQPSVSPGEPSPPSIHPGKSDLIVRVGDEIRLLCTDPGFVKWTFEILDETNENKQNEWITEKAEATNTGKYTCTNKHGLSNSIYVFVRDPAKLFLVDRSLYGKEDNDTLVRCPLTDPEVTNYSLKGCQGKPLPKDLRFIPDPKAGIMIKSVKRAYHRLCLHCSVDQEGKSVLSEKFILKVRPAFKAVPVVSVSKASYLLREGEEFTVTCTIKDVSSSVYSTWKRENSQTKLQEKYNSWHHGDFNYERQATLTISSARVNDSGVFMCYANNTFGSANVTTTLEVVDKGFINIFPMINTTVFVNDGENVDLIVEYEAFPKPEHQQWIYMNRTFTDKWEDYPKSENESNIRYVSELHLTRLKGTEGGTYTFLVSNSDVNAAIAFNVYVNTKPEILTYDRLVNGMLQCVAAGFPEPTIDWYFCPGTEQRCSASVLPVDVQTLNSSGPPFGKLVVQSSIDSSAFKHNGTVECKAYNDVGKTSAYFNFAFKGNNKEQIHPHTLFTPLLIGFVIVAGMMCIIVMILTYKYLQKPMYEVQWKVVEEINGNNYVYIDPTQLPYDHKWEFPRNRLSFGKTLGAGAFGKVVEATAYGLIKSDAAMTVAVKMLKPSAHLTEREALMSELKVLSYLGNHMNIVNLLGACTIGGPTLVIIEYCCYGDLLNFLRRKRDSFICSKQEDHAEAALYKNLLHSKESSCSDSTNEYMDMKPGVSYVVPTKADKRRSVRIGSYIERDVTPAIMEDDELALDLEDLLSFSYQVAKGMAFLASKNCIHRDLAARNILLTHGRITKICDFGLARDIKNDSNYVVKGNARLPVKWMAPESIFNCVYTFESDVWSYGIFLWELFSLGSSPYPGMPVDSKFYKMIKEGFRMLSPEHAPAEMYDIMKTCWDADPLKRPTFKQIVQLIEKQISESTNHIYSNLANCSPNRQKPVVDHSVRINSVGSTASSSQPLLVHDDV
Mast/stem cell growth factor receptor Kit (Homo sapiens), P10721 [V560G], sequence (P10721 whole entry V560G): as the sequence (P10721 whole entry T670I) above, with V560G, I670T counted along it
Leukocyte tyrosine kinase receptor (Homo sapiens), sequence (P29376 whole entry): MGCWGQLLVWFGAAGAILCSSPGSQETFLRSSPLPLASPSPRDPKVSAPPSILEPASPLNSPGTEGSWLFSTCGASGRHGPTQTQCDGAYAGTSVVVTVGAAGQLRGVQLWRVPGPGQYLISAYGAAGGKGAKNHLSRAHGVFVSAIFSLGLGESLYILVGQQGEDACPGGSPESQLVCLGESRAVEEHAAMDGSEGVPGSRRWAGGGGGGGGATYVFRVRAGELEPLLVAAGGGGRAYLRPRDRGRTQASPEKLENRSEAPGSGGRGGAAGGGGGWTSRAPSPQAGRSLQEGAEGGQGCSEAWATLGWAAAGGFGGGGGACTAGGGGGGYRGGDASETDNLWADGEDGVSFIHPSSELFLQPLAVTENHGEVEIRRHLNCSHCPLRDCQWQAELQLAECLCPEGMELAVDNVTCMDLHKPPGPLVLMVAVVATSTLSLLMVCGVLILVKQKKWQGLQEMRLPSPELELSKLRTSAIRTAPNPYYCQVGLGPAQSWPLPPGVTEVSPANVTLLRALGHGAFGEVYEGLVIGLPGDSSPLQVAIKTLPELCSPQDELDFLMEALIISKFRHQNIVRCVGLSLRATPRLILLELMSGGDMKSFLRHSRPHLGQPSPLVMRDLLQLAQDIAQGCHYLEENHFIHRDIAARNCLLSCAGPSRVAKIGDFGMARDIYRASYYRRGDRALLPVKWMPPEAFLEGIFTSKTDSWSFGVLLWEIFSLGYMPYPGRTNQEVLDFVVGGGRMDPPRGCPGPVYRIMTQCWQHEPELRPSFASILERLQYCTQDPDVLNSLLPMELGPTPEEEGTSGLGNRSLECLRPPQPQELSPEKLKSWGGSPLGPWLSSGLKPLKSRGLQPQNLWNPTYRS
Mast/stem cell growth factor receptor Kit (Homo sapiens), sequence (P10721 whole entry): as the sequence (P10721 whole entry T670I) above, with I670T counted along it
Mast/stem cell growth factor receptor Kit (Homo sapiens), P10721 [D816V], sequence (P10721 whole entry D816V): as the sequence (P10721 whole entry T670I) above, with I670T, D816V counted along it
Tyrosine-protein kinase Lck (Homo sapiens), sequence (P06239 2-509 limits assumed): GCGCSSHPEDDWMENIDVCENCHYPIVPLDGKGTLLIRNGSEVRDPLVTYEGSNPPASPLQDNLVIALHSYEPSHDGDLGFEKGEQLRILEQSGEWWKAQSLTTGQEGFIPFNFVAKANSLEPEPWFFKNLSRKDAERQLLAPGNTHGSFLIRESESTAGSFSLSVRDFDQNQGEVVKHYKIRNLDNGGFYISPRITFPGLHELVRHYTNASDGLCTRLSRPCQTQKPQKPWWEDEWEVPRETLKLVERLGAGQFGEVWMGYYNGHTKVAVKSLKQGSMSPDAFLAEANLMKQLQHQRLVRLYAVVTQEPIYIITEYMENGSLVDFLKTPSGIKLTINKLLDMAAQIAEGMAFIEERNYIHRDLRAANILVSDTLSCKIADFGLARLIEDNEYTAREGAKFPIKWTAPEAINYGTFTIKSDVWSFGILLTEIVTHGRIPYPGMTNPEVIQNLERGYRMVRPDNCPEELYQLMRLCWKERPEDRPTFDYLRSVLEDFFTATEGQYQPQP

As to `COC(=O)Nc1nc2cc(Oc3cccc(NC(=O)Nc4cc(C(F)(F)F)ccc4F)c3)ccc2[nH]1`, the inhibition in assay [1] is 48.2%; in assay [2] it was 1.96%; in [3] it was -0.67%; in assay [4], -2.55%; in assay [5], 2.17%; in assay [6], 4.04%. Also, the inhibition in assay [7] worked out at 38.8%; in assay [8] it was 1.15%; in assay [9] it was 10.5%; in assay [10], 0.06%; in [11], 24.9%; in assay [12] it was 7.9%. Besides, the inhibition in assay [13] is 45.9%; in [14], 5.64%; in [15] it was 41.6%; in assay [16] it was -1.21%; in [17], -0.14%; in assay [18], 1%. Besides, the results for the inhibition in [19] and in assay [20] were 0.32% and 4.58%, respectively.
As to `CN1CCC(C(=O)Nc2n[nH]c3nnc(-c4ccccc4)cc23)CC1`, the inhibition in [1] is 8.5%; in [2], 7.35%; in assay [3], 3.19%; in assay [4], 4.77%; in assay [5], 5.4%; in assay [6], -3.89%. Besides, the inhibition in assay [7] turned out to be 1.05%; in assay [8] it was 1.6%; in assay [9], 4.09%; in assay [10], 3.64%; in [11], 4.51%; in assay [12] it was 5.18%. Besides, the inhibition in assay [13] is 4.72%; in [14] it was 2.24%; in assay [15], 3.51%; in assay [16], 1.95%; in [17] it was 7.11%; in [18] it was 1.78%. For the same compound, the inhibition was 3.43% in assay [19] and 3.93% in [20].
As to `O=C(Nc1n[nH]c2nc(-c3ccco3)c(Br)cc12)C1CC1`, the inhibition in assay [1] is 4.71%; in assay [2] it was 4%; in [3] it was -1.99%; in assay [4] it was 2.25%; in [5] it was 1.3%; in [6], 1.23%. For the same compound, the inhibition in assay [7] was 1.62%; in [8] it was 1.39%; in [9], 6.71%; in assay [10], 1.93%; in [11], 0.72%; in assay [12], 4.37%. Also, the inhibition in [13] was found to be 4.24%; in [14] it was 2.54%; in assay [15], 3.6%; in [16], 1.42%; in assay [17], 4.5%; in [18], 1.38%. For the same compound, the inhibition in [19] was found to be 6.65%; in [20], 2.24%.
Turning to `CS(=O)(=O)CCNCc1ccc(-c2ccc3ncnc(Nc4ccc(OCc5cccc(F)c5)c(C(F)(F)F)c4)c3c2)o1`, the inhibition was 4.6% in [1]; 5.18% in assay [2]; 2.67% in assay [3]; 4.9% in assay [4]; 4.53% in assay [5]; -3.52% in assay [6]. Moreover, the inhibition was -0.7% in assay [7]; 1.82% in assay [8]; 3.95% in [9]; 3.59% in assay [10]; 3.49% in assay [11]; 6.53% in assay [12]. Moreover, the inhibition in [13] was found to be 6.94%; in [14] it was 3.88%; in [15] it was 4.94%; in [16], 1.14%; in [17] it was 0.83%; in [18], 7.18%. In addition, the inhibition was 3.55% in [19] and 3.27% in [20].
As for `O=C1Nc2ccc(C(=O)c3ccco3)cc2C1=Cc1cc(Cl)c(O)c(Cl)c1`, the inhibition in assay [1] came out at 63.5%; in assay [2], 1.83%; in assay [3], 0.61%; in assay [4], 2.58%; in assay [5] it was 21.1%; in assay [6], 3.94%. Further, the inhibition in [7] is 6.75%; in assay [8], 2.53%; in [9] it was 12.8%; in assay [10] it was 9.03%; in [11], 44.2%; in assay [12], 5.67%. The inhibition turned out to be 18.9% in assay [13]; 2.95% in assay [14]; 16.2% in [15]; 1.35% in [16]; 4.42% in assay [17]; 2.06% in [18]. Also, the inhibition turned out to be 15.7% in assay [19] and 4.03% in [20].
For `Nc1nc(-c2ccc3c(c2)C(=Cc2cc(Br)c(O)c(Br)c2)C(=O)N3)cs1`, the inhibition in assay [1] is 3.41%; in assay [2], 0.19%; in [3] it was -1.02%; in [4] it was -2.39%; in [5] it was -1.52%; in [6] it was 3.52%. In addition, the inhibition is 1.96% in assay [7]; -1.54% in assay [8]; 4.41% in [9]; 1.87% in assay [10]; 17.4% in assay [11]; 0.87% in assay [12]. For the same compound, the inhibition in assay [13] was 6.57%; in [14] it was 0.59%; in assay [15], 4.62%; in assay [16] it was -0.02%; in assay [17], 3.29%; in assay [18] it was 1.02%. Also, the inhibition in assay [19] came to 4.73%; in assay [20] it was 0.81%.
For `CC1=C(C(=O)Nc2ccc3[nH]ncc3c2)C(c2ccc(F)cc2)NC(=O)N1` (stereo not given), the inhibition in assay [1] is 3.87%; in [2] it was 0.52%; in assay [3], 1.15%; in assay [4], 1.53%; in assay [5], 0.34%; in assay [6], -1.67%. Moreover, the inhibition in assay [7] is 0.31%; in assay [8] it was -0.28%; in [9], 3.1%; in [10], 0.93%; in [11], 1.52%; in assay [12], 2.06%. For the same compound, the inhibition in assay [13] was 2.69%; in assay [14], 0.99%; in assay [15], 1.73%; in [16], 1.43%; in assay [17], 0.93%; in [18] it was 3%. The inhibition in assay [19] came to 14.9%; in assay [20] it was 1.49%.

The record behind these values is ChEMBL document CHEMBL1961873, “Compounds: GSK PKIS; Assays: Nanosyn kinase panel” (2012).
